# This is a sample that favours compounds with a hit; in the whole collection about 10% have one here.
# KB-V1 MDR tox: qHTS assay for MDR1-selective chemotherapeutics: Primary screen using the drug-selected MDR subline cells KB-V1; actives 3.4% (n = 400,000); Potency, µM (highest dose often 46.1 µM), hits mostly cytotoxic; KB-V1 MDR cells viability, CellTiter-Glo, 72 h; further: on the % scale 0 is the no-effect control and ±100 the full control effect; nearly all actives have a fitted effect of over 60% in size
#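 KB-V1 MDR subline cells in DMEM (phenol-red free, 10% FBS) exposed to compounds in qHTS concentration series for 72 h at 37 degrees C. Viability read by CellTiter-Glo luminescence; concentration-effect curves fitted after normalization and correction.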
# Gal4-VP16 FLuc: VP16 counterscreen qHTS for inhibitors of ROR gamma transcriptional activity; Drosophila S2 Gal4-VP16 UAS-luciferase, luminescence, 20 h; Potency, µM (titrated, usually from 53.6 µM), inactives show top-dose activity, negative = inhibition, actives largely listed as inhibitors; actives 3.5% (n = 310,000); AID 2546, 2010;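 further: Gal4-VP16 expression switched on by copper sulfate through the metallothionein promoter; on the % scale 0 is the no-effect control and ±100 the full control effect; nearly all actives have a fitted effect of over 50% in size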
# RORgamma inh: qHTS for inhibitors of ROR gamma transcriptional activity; Drosophila S2 Gal4-RORgamma UAS-luciferase reporter, 20 h; Potency, µM (series often up to 53.6 µM), inactives show top-dose activity change, negative = inhibition, actives largely listed as inhibitors; actives 5.4% (n = 310,000); further: on the % scale 0 is the no-effect control and ±100 the full control effect; nearly all actives have a fitted effect of over 60% in size
# Target sequence (P51450 whole entry, looked up, the tested form may be a part): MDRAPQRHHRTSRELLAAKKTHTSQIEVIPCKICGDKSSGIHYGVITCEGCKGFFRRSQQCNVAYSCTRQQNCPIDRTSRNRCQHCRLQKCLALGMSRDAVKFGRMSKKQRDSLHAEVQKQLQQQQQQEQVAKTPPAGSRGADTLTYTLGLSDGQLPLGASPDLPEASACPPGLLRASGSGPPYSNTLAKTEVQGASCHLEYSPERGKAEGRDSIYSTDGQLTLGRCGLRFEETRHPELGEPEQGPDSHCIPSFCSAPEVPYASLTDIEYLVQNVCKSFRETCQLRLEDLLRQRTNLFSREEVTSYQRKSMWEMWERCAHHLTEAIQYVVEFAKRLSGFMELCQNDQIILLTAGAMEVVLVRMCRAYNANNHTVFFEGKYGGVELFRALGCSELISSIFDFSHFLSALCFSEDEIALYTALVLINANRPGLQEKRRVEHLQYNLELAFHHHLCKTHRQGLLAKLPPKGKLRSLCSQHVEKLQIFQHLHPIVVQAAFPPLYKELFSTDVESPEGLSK
#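 Luciferase reporter read in Schneider cells carrying Gal4-RORγ (mouse) and UAS-Photinus luciferase; cells given compound 1 h before 700 uM copper sulfate induction, then incubated 20 h at ambient temperature.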
# MCF10A rerep: A quantitative high throughput screen for small molecules that induce DNA re-replication in MCF 10a normal breast cells. Potency, µM (series often up to 46.1 µM), for the others: at the top dose activity, positive = re-replication, actives largely listed as activators. MCF 10A DNA re-replication, Hoechst nuclear intensity, 48 h. actives 2.9% (n = 350,000); further: % of control where 0% means no effect; nearly all actives have a fitted effect of over 50% in size
# SW480 rerep: A quantitative high throughput screen for small molecules that induce DNA re-replication in SW480 colon adenocarcinoma cells; SW480 DNA re-replication, Hoechst DNA content imaging, 48 h; Potency, µM (top dose mostly 46.1 µM), for inactives: at the highest dose re-replication activation, most hits filed as activators; actives 1.8% (n = 340,000); AID 624297, 2012; further: % of control where 0% means no effect; nearly all actives have a fitted effect of over 55% in size
#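 Hoechst fluorescence of nuclei (405 nm excitation, 500-530 nm emission) measured by plate-scanning imager after 48 hr compound exposure at 37 C; re-replication scored as increased number of nuclei with elevated intensity.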
# KB-3-1 tox: qHTS assay for MDR1-selective chemotherapeutics: Primary screen using the parental adenocarcinoma cell KB-3-1 | KB-3-1 viability, CellTiter-Glo ATP luminescence, 72 h | Potency, µM (highest dose often 46.1 µM), actives largely listed as cytotoxic | actives 1.4% (n = 400,000); further: on the % scale 0 is the no-effect control and ±100 the full control effect; nearly all actives have a fitted effect of over 60% in size
#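 Cytotoxicity in the drug-sensitive parental line KB-3-1 was scored as loss of CellTiter-Glo luminescence following 72 h incubation with compound. Values come from curve fitting of normalized concentration-response data.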
# * = called active by the depositor; i = inactive; ? = inconclusive; . = no result given. The call rests on the fitted dose curve; in most records, active means well fitted curve in the direction sought with a large enough effect; inconclusive means small, poorly fitted or top-dose-only effect, or another doubt; inactive means no such curve, though single readings can be large; an effect the other way counts as inactive or inconclusive. Potency means the concentration at half of the fitted maximal effect.
SMILES,KB-V1 MDR tox,Gal4-VP16 FLuc,RORgamma inh,MCF10A rerep,SW480 rerep,KB-3-1 tox
COc1ccc(OC)c(-c2nc3c(C#N)c[nH]n3c2NC2CCCCC2)c1,i,.,.,.,.,i
CCOC(=O)[C@]12CCC=C1N(Cc1ccco1)C(=O)[C@H](CC(=O)NCCC(C)C)C2,i,.,.,.,.,i
N#Cc1nc(-c2ccc(OCc3ccccc3)cc2)oc1NCc1cccnc1,i,?,43%,-6%,0%,i
CS(=O)(=O)N1CCC(Oc2cccc(C(=O)NCCCC3CCCC3)c2)CC1,i,.,.,7%,-7%,?
O=C(Cc1ccccc1)NNC(=O)c1ccccc1C(=O)O,i,5%,3.2µM*,0%,0%,i
COc1ccc(NC(=O)CC2CCCCC2)cc1OC,i,-16%,3%,5.8µM*,7.3µM*,i
O=C(O)c1ccc(CN2C(=O)c3ccccc3S2(=O)=O)cc1,i,-6%,-2%,0%,-5%,i
C=CCn1cc(/C=N\NC(=O)c2cc3c(ccc4ccccc43)o2)c2ccccc21,i,-22%,5.6µM*,23%,5%,i
Cc1ccc(C)c(N2CCN(C(=S)Nc3ccc4nc(N5CCN(C)CC5)cc(C)c4c3)CC2)c1,i,?,11µM*,?,-14%,?
CCOc1cccc(C(=O)N(Cc2ccc(CC)cc2)C2CCS(=O)(=O)C2)c1 (stereo unspecified),i,.,.,.,.,i
O=C(Cc1ccc(OCCC2CCCCC2)cc1)NO,i,.,.,.,.,i
CC(OC(=O)c1cccc(S(=O)(=O)Nc2cccc(C(F)(F)F)c2)c1)C(=O)Nc1ccc2c(c1)OCCO2 (stereo unspecified),15µM*,-26%,?,?,8%,?
Oc1ccc(Cl)cc1N=Cc1sc2ccccc2c1Cl,i,-11%,-3%,143%,21µM*,?
Cc1noc(-c2ccc(NCc3ccccc3)c([N+](=O)[O-])c2)n1,i,.,.,.,.,i
Cc1cc(C)cc([N+](=O)[O-])c1,.,5%,1%,.,.,.
COc1ccc(CCNC(=O)CC(=O)N/N=C\c2ccc(OCC(N)=O)cc2)cc1OC,?,.,.,.,.,i
O=C(NCc1cccc(Br)c1)c1cnn(-c2ccc(F)cc2)c1-n1cccc1,?,.,.,.,.,i
c1cn2c(NC3CCCCC3)c(-c3ccc(SC4CCCCC4)cc3)nc2cn1,i,.,.,?,-1%,i
O=c1[nH]c2ccccc2nc1/C=C/c1ccc(Cl)cc1,i,-6%,31%,18µM*,21µM*,i
Cc1c(C(=O)NCc2ccc(Cl)c(Cl)c2)sc(=O)n1Cc1ccc(S(=O)(=O)N(C)C)cc1,?,.,.,.,.,8.2µM*
CN(C)S(=O)(=O)c1ccc(NC(=S)NC(=O)c2ccc(Br)o2)cc1,.,?,11µM*,.,.,.
CCc1nc2c(OCc3cccc(OC)c3)cccn2c1N(C)C(=O)c1ccccc1F,i,.,.,.,.,i
COC(=O)c1cc(=O)n(CCc2ccccc2)c(=Nc2ccc(F)cc2)s1,i,-28%,8.9µM*,?,5%,i
O=C(NCc1cccnc1)C1CC(c2cccc(Br)c2)=NO1 (stereo unspecified),i,2%,9%,5.8µM*,?,?
Cn1cc(Cl)c(-c2n[nH]c(=S)n2-c2ccccc2)n1,i,-6%,-40%,1%,-6%,i
SMILES,KB-V1 MDR tox,Gal4-VP16 FLuc,RORgamma inh,MCF10A rerep,SW480 rerep,KB-3-1 tox
N#Cc1nc(NCCO)nc(Nc2ccccc2)n1,.,-10%,.,.,.,.
NC(CO)c1csc(Nc2ccc(C(F)(F)F)cn2)n1 (stereo unspecified),i,.,.,.,.,i
O=C(Nc1nc(N2C(=O)c3ccccc3C2=O)n(-c2ccccc2)n1)c1ccccc1,i,5%,-42%,-42%,-2%,?
Cc1ccc(NC(=S)NC(C)CCc2ccccc2)cc1C (stereo unspecified),?,6.3µM*,4µM*,?,18%,i
Cc1ccc(S(=O)(=O)N2[C@@H](CCO)OC[C@H]2C(C)C)cc1,i,.,.,.,.,i
Cc1ccc(Sc2nc(-c3ccccc3)nnc2C(F)(F)F)cc1,i,-2%,?,8.2µM*,?,i
CC(C)C(C)(C#N)NC(=O)CSc1nc2scc(-c3ccc(F)cc3)c2c(=O)n1Cc1ccccc1 (stereo unspecified),i,?,18µM*,3%,1%,i
c1ccc(CN2c3ccccc3-c3nc4ccccc4n3C2c2ccccn2)cc1 (stereo unspecified),i,-29%,16µM*,1%,-21%,i
CCc1cc(Cn2nc(-c3ccccc3)cc2C(=O)NCc2cccc(Br)c2)on1,23µM*,.,.,?,13%,?
Fc1ccc(N2N=C(c3cccs3)CC2c2ccccc2)cc1 (stereo unspecified),i,1%,28%,2.6µM*,5.8µM*,i
CC1=C(C#N)C(c2ccc(O)cc2)C2=C(CCCC2=O)N1 (stereo unspecified),i,0%,-24%,0%,-5%,i
CCOC(=O)c1ccc(NC(=O)N2CCOc3ccccc32)cc1,i,.,.,.,.,i
CNC(=S)NNC(=O)c1sc2cc(C(F)(F)F)cnc2c1-c1ccccn1,i,-18%,1.1µM*,-11%,-124%,i
COc1cc(NC(=O)CN2C(=O)c3ccccc3Sc3ccc(C(=O)N4CCCC4)cc32)cc(OC)c1,i,.,.,.,.,i
O=C(Nc1nc2ccccc2[nH]1)c1ccc(Cl)cc1,?,2.8µM*,13µM*,4%,-1%,?
CCOC(=O)C1=CCN(S(C)(=O)=O)C1c1ccc(C)cc1 (stereo unspecified),i,.,.,.,.,i
CCc1ccc(NC(=O)c2cc3nc(-c4ccc(C)cc4)cc(C(F)(F)F)n3n2)cc1,i,.,.,.,.,i
C=C(C)CNC(=S)N/N=C/c1c(F)cccc1F,i,6.3µM*,1.8µM*,-6%,-5%,i
COc1cccc(COc2ccc3c(C)cc(=O)oc3c2)c1,?,4%,-2%,15%,0%,i
Cc1ccsc1CCN1C(=O)N(c2ccccc2)C(=O)C1CC(=O)Nc1ccc(F)cc1 (stereo unspecified),?,.,.,.,.,23µM*
